From PubChem BioAssay
In the library only some 2.7% were active in any assay of this set; here they are far more common.
IDE cell inh – cellular human IDE inhibition | P14735 | HEK cells, FAbetaB cleavage, fluorescence polarization | inhibition, % at 5.59 µM | hit rate 0.41% among 320,000;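 active = percent inhibition above the average of all tested compounds plus 3 SD, set per screening campaign, cut at about 16% in these data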;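 also: IDE supplied by intact live HEK cells; FP after avidin binding of uncleaved biotin substrate so inhibition keeps polarization high; 0% = DMSO wells and 100% = 60 µM reference IDE inhibitor Ii1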
TMEM16A act – activators or potentiators of mouse TMEM16A chloride channel | Q8BHY3 | HEK293 TMEM16A/YFP-H148Q/I152L, iodide quench fluorescence; active compounds read low | B-score at 10 µM | hit rate 0.3% among 340,000 | AID 623877;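 active = fluorescence-ratio B-score plate-corrected deviation score at least 3 library SD below zero, with starting fluorescence score within 5 deviations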;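 also: channel opened by trigger with iodide after compound preincubation; score built on the fluorescence ratio of max minus min over baseline; more negative score means more quench and so TMEM16A activation or potentiation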
Target sequence (Q8BHY3 whole entry, looked up): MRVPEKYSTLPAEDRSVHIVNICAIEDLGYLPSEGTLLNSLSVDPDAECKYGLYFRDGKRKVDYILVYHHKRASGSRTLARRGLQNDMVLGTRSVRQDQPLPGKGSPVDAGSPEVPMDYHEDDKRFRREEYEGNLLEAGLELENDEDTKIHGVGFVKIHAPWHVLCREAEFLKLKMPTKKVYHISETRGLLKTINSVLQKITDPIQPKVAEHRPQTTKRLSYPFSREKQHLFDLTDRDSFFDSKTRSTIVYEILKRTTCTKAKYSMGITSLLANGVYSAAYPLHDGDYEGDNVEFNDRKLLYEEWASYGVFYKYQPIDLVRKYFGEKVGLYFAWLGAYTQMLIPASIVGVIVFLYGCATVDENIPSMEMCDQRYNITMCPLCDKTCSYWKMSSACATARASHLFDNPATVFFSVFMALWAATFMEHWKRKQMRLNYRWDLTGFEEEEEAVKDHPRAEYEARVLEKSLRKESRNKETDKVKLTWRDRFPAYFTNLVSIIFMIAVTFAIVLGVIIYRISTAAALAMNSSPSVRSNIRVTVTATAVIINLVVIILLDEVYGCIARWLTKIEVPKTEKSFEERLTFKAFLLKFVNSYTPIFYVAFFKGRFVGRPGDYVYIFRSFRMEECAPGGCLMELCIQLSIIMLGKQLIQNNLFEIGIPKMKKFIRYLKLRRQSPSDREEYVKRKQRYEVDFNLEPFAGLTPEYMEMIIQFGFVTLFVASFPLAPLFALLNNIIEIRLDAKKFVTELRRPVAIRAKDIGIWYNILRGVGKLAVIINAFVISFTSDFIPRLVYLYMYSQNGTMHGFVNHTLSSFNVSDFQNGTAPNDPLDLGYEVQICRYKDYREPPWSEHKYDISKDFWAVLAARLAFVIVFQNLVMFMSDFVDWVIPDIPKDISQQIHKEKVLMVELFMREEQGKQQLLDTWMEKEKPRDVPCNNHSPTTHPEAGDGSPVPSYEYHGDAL
ANO1 block – blocks the mouse calcium-activated chloride channel TMEM16A. normalized B-score (activity score, 25-100; higher = stronger inhibition) at 10 µM. AID 588511. hit rate 1.2% among 310,000. Q8BHY3. HEK293 TMEM16A/YFP iodide influx fluorescence, ionomycin;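 active = ratio plate-corrected score three or more library SD toward inhibition, starting fluorescence score within five deviations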;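 also: score derived from kinetic fluorescence span divided by baseline fluorescence per well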
CHT PAM – allosteric activators of human choline transporter CHT; hit rate 0.49% among 310,000; Q9GZV3; B-score at 10 µM; CHT-expressing cells, membrane potential dye, choline EC20; active compounds read high; LV-AA mutant CHT in HEK293 cells;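 active = initial fluorescence not abnormally high and integrated response B-score, plate-corrected, over 3 SD above library mean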
CHT inh – human CHT choline transport inhibition; Q9GZV3; CHT-expressing cells, membrane potential dye, choline response; active compounds read low; B-score at 10 µM; hit rate 0.86% among 310,000;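 active = B-score over 3 SD under the library average, and starting fluorescence ratio not unusually high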;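 also: choline stimulus applied at its EC90 after an EC20 pre-addition; B-score computed on integrated fluorescence ratio after choline addition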
IDE cell activ – boosts human insulin-degrading enzyme activity in HEK cells; P14735; FAbeta-B cleavage, fluorescence polarization; 0% vehicle, 100% cell-free pure enzyme wells; activation, % at 5.96 µM; hit rate 0.073% among 340,000; AID 493087;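 active = activation above the mean of all tested compounds plus 3 SD, set per screening campaign, cut at about 17% in these data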
CHT inh conf – human CHT inhibition, confirmatory screen; AID 493221; CHT activity remaining % of control (active compounds read low), % at 10 µM; CHT-expressing cells, choline membrane potential dye; LV-to-AA substituted CHT, HEK293 cells; hit rate 70% among 2,400; shares compounds with CHT inh;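 active = choline transporter activity left, mean of duplicates at 10 µM, below buffer-only control mean minus 3 SD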;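 also: depolarization triggered by choline at its EC90 following an EC20 pre-addition; 0% = hemicholinium-3 full block and 100% = buffer-only control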
HEK293 CHT ctr – counter-screen for CHT inhibitors: effect in parental HEK293 cells; membrane potential dye, choline response; active = decrease or increase beyond buffer ±3SD; hit rate 4% among 2,400; shares compounds with CHT inh; membrane potential ratio readout (active if shifted either direction beyond buffer ±3SD; no single direction) at 10 µM;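 also: parental cells lack the transporter so any hit is non-specific; ratio is peak minus trough fluorescence over baseline after EC90 choline challenge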
Active calls of the source: *; i = inactive; . = not tested or not shown.

SMILES | IDE cell inh | TMEM16A act | ANO1 block | CHT PAM | CHT inh | IDE cell activ | CHT inh conf | HEK293 CHT ctr
Cc1ccc(S(=O)(=O)NCCC(=O)NC(C)CCc2ccccc2)cc1 (configuration not stated) | 0 | i | i | i | -5.1* | 2 | 50%* | i
CCOC(=O)c1sc(=S)n(CC)c1NC(=O)C1CC1 | 4 | i | i | i | -6.1* | 0 | 71%* | i
O=C(c1ccco1)N1CCN(C(=O)c2ccc(COc3ccc(Cl)cc3Cl)o2)CC1 | 0 | i | i | i | -6.3* | -11 | i | i
Cc1nn(CC(=O)N(C)C)c(C)c1S(=O)(=O)N1CCOCC1 | -1 | i | . | . | . | 4 | . | .
O=C(O)c1cccc(CSc2ncn[nH]2)c1 | 1 | i | i | i | -6.1* | 0 | i | i
CCOC(=O)CCNC(=O)Nc1cc2nc(C)n(Cc3cccc(Cl)c3)c2nc1C | 2 | i | i | i | i | 3 | . | .
CC(O)c1cccc(NC(=O)CC(c2ccccc2)c2ccccc2)c1 (configuration not stated) | -4 | i | i | i | -7.5* | -5 | 45%* | i
Cc1ccc(S(=O)(=O)N2CCCCC2)cc1NC(=O)CSc1ncccn1 | 4 | i | . | . | . | 1 | . | .
O=C(c1ccc(F)cc1)N1CCCN(c2nc(-c3ccccc3)ns2)CC1 | -2 | i | i | i | i | . | . | .
CC(CC1C(C#N)=C(N)SC(N)=C1C#N)c1ccccc1 (configuration not stated) | 6 | i | 100* | i | -5.3* | -1 | i | i
CSC1=C(C#N)C(c2ccncc2)C(C(=O)Nc2ccccc2)=C(C)N1 (configuration not stated) | 8 | i | i | i | -5* | -1 | 51%* | i
O=C(COC(=O)c1ccc(O)cc1O)Nc1cccc2ccccc12 | -2 | i | . | . | . | 5 | . | .
Oc1c(/C=N/c2ccccn2)sc2ccccc12 | 4 | i | i | i | -8.2* | 2 | i | i
CCS(=O)(=O)N1CCC(NC(=O)C(Cc2cc(OC)ccc2OC)NC(C)=O)CC1 (configuration not stated) | 2 | i | i | i | i | 7 | . | .
O=C(Nc1ccc(S(=O)(=O)Nc2ccccn2)cc1)c1cccc(Cl)c1 | -13 | i | i | i | i | 4 | . | .
N=c1n(CCN2CCCCC2)c2ccccc2n1CC(=O)c1ccc(Cl)c(Cl)c1 | 8 | i | i | i | -5.4* | . | i | i
CC(C)(C)NC(=O)CSc1ncnc2c1nnn2Cc1ccccc1Cl | 0 | i | i | i | -6.7* | 1 | i | i
O=C(CNC(=O)c1ccc(Cl)cc1Cl)OCCOc1ccccc1F | 3 | i | . | . | . | 3 | . | .
COC(=O)C1(C(F)(F)F)C2C=CC(C2)N1S(=O)(=O)c1ccc(C)cc1 (configuration not stated) | 1 | i | i | i | i | -1 | . | .
CCc1ccccc1-n1nnc(-c2ccccc2)n1 | 7 | . | i | i | -5.4* | 1 | i | i
CCOC(=O)c1ccc(NC(=S)N2CCC(O)CC2)cc1 | 1 | i | i | i | i | -1 | . | .
COc1ccc(NC2CCCN(C(=O)c3ccc(C)c(N4CCNC4=O)c3)C2)cc1 (configuration not stated) | -3 | i | i | i | i | -1 | . | .
O=C(CN1CCCC1)Nc1ccc(OCc2ccccc2)cc1 | -3 | i | i | i | i | 7 | . | .
CC(C)c1ccccc1NC(=O)COC(=O)c1c2c(nc3ccccc13)CCN(Cc1ccccc1)C2 | -1 | i | i | i | i | 5 | . | .
O=C(NN1C(=O)/C(=C/c2ccc(O)c([N+](=O)[O-])c2)SC1=S)c1ccccc1Cl | 4 | i | i | i | -5.4* | -1 | i | i
SMILES | IDE cell inh | TMEM16A act | ANO1 block | CHT PAM | CHT inh | IDE cell activ | CHT inh conf | HEK293 CHT ctr
COc1ccc(-c2nn(Cc3ccccc3)cc2C(=O)N2CCN(c3ncccn3)CC2)cc1OC | -3 | i | . | . | . | 1 | . | .
O=C1ON=C(c2ccccc2)/C1=C/c1ccco1 | 12 | i | i | i | -6.6* | -9 | 50%* | i
COc1ccc(OC)c2c(C)cc(N3CCN(C(=O)c4ccc(C)cc4)CC3)nc12 | 0 | i | i | i | i | 2 | . | .
O=C(Nc1ccc(S(=O)(=O)NC2=NCCCCC2)cc1)c1ccc(C(F)(F)F)cc1 | 0 | i | i | i | -6.8* | 1 | 41%* | i
CC1CCC(=NO)C(=NO)C1 (configuration not stated) | . | i | . | . | . | 2 | . | .
CC(=O)NC(Cc1cccc(F)c1)C(=O)NC1CCN(C(=O)c2cccc(C)c2)CC1 (configuration not stated) | -1 | i | i | i | -7.8* | 1 | i | i
O=C(NC1CCCCC1)C(c1ccc2ncccc2c1)N(Cc1ccc2c(c1)OCO2)C(=O)c1ccc2c(c1)OCCO2 (configuration not stated) | -5 | i | i | i | -14* | -4 | 30%* | i
O=c1c2ccccc2sc2ccc(NCCCN3CCOCC3)cc12 | 5 | i | i | i | i | -12 | . | .
CCOc1cc2[nH]c(=S)n(C(C)C)c(=O)c2cc1OCC | 3 | i | i | i | -8.8* | -2 | 52%* | i
O=C(CN1C(=O)NC(CCc2ccccc2)C1=O)Nc1cccc(Br)c1 (configuration not stated) | 3 | i | . | . | . | 5 | . | .
O=C(NNC(=S)Nc1ccc(Cl)cc1Cl)c1ccc(N2CCOCC2)c([N+](=O)[O-])c1 | 0 | i | i | i | -5.5* | 7 | 35%* | i
COC(=O)c1ccc(Cn2c(CN3CCOCC3)nc3ccccc3c2=O)o1 | 3 | i | i | i | -5.2* | 0 | i | i
Cc1ccc(C)c(NC(=O)CN(C)C(=O)c2ccc(S(=O)(=O)N3CCCCCC3)cc2)c1 | 1 | i | . | . | . | 2 | . | .
